# Data published in the supplement of paper PMC11732987, “Enantioselective OTUD7B fragment discovery through chemoproteomics screening and high-throughput optimisation” (Communications Chemistry, 2025).
# Unmarked numbers belong to inactive results.
# Assays:
# Assay in all cases: log2 ratio of Biotin-Ahx-Ub-VS probe labelling (fragment/DMSO); higher = less target engagement (more negative = stronger competition), active = hit call of the paper (q ≤ 0.05, log2 ratio ≤ -1)
# Details in all cases: compound concentration: 200 uM; treatment time: 3 h
# ALG13 = target: T1, ALG13 (UniProt Q9NP73)
# T1 sequence (whole entry): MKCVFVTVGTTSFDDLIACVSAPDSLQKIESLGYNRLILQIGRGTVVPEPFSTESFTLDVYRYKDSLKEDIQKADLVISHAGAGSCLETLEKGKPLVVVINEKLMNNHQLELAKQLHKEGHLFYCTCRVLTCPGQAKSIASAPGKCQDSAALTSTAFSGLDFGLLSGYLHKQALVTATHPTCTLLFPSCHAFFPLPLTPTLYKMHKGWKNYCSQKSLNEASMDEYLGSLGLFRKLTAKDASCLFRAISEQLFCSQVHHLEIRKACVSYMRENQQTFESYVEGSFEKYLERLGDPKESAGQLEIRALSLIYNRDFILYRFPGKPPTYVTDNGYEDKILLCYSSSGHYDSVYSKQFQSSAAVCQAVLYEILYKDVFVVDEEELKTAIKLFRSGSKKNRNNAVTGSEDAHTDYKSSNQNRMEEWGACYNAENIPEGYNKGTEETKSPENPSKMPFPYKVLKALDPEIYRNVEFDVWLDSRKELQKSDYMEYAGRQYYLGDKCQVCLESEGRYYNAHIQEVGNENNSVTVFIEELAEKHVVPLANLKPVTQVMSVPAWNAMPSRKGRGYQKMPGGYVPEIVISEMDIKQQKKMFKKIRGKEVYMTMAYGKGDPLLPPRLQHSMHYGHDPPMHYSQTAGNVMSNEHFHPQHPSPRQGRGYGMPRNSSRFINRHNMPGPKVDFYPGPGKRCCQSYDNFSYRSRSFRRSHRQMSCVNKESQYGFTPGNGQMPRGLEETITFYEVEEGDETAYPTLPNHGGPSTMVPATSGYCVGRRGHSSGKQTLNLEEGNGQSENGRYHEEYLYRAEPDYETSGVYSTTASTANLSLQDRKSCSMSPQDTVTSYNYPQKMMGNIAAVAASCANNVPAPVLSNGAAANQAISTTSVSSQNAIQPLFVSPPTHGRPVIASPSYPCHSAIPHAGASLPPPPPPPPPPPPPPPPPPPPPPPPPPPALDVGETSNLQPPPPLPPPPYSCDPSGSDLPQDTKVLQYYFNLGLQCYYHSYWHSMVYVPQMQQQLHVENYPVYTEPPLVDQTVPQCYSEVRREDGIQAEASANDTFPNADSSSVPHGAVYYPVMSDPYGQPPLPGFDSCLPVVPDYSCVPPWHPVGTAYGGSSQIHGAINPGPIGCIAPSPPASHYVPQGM
# How it was run: (§1)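 Fragment (200 µM) or vehicle was incubated for 3 h with triplicate HEK293T lysate samples of 495 µg, which were then treated with Biotin-Ahx-Ub-VS at 0.5 µM final for 1 h. Labelled DUBs were enriched on NeutrAvidin, digested with LysC and trypsin, and analysed by diaPASEF LC-MS/MS. Values are average log2 fragment/vehicle ratios from an unpaired t-test on global-median-normalised Spectronaut label-free quantities, using proteins with ≥2 unique peptides.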
# ATXN3 = ATXN3 (UniProt P54252)
# Sequence of ATXN3 (P54252 whole entry): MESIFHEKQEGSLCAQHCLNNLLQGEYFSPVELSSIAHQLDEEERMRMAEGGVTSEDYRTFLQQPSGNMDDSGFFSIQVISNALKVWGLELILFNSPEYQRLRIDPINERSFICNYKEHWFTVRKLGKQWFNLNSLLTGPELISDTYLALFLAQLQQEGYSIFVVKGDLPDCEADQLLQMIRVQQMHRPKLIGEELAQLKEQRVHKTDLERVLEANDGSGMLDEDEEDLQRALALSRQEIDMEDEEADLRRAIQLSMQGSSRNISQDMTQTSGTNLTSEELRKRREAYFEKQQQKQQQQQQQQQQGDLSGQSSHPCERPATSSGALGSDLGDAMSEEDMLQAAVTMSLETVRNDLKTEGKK
# How it was run: as §1
# BAP1 = target: T2, BAP1 (UniProt Q92560)
# T2 sequence (whole entry): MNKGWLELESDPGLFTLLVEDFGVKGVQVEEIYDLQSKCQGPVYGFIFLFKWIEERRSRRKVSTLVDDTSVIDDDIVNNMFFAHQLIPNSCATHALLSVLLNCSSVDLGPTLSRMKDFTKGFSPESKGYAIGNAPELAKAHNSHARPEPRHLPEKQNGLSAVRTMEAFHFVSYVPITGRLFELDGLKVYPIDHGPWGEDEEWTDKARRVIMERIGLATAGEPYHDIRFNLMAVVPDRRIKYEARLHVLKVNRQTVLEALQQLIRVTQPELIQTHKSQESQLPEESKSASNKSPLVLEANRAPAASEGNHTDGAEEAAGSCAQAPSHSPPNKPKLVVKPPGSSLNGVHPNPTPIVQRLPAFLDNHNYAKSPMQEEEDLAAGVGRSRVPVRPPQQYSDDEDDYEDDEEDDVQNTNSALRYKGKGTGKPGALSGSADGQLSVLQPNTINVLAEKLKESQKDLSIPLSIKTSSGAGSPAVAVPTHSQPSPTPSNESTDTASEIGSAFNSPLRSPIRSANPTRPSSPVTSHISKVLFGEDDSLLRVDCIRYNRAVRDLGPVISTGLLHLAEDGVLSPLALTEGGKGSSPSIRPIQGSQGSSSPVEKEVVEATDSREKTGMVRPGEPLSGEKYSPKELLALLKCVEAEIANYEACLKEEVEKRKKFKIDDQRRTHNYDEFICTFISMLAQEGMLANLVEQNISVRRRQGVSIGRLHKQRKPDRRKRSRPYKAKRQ
# How it was run: as §1
# EIF3F = EIF3F (UniProt O00303)
# Sequence of EIF3F (O00303 whole entry): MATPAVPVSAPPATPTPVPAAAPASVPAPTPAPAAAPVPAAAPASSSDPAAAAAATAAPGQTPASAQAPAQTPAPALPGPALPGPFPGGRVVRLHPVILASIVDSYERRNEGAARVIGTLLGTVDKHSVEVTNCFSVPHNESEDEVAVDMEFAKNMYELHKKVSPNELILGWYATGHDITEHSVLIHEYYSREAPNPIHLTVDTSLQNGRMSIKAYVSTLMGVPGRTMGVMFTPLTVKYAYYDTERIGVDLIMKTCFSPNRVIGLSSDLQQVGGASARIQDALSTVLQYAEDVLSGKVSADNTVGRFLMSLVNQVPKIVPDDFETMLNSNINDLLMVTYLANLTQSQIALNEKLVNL
# How it was run: as §1
# EIF3H = EIF3H (UniProt O15372)
# Sequence of EIF3H (O15372 whole entry): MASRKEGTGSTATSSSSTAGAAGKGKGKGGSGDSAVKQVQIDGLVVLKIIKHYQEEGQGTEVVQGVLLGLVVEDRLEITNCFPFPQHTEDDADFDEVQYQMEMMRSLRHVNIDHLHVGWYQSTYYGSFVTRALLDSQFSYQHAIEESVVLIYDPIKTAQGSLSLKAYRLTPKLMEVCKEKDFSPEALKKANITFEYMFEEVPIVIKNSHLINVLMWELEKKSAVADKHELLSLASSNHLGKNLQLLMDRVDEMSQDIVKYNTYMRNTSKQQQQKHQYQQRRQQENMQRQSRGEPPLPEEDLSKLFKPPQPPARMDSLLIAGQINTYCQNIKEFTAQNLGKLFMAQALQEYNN
# How it was run: as §1
# FAM105A = target: T3, FAM105A (UniProt Q9NUU6)
# T3 sequence (whole entry): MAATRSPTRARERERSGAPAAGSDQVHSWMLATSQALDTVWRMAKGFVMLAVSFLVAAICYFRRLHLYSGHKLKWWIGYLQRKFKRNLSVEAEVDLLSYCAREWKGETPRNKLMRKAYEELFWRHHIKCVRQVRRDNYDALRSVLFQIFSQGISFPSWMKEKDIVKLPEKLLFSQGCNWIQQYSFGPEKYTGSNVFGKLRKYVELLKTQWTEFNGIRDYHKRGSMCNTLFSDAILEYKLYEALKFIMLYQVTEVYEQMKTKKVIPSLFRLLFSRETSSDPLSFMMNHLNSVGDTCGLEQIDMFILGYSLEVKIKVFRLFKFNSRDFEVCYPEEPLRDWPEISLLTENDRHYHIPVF
# How it was run: as §1
# OTUB1 = OTUB1 (UniProt Q96FW1)
# Sequence of OTUB1 (Q96FW1 whole entry): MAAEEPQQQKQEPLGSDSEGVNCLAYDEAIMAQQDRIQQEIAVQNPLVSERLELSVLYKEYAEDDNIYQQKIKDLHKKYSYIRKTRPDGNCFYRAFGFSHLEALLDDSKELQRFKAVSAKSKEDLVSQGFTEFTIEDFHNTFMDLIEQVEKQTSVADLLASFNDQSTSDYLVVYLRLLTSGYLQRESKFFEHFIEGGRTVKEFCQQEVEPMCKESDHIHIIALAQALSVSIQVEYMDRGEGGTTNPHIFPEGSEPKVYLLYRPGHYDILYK
# How it was run: as §1
# OTUD4 = target: T4, OTUD4 (UniProt Q01804)
# T4 sequence (whole entry): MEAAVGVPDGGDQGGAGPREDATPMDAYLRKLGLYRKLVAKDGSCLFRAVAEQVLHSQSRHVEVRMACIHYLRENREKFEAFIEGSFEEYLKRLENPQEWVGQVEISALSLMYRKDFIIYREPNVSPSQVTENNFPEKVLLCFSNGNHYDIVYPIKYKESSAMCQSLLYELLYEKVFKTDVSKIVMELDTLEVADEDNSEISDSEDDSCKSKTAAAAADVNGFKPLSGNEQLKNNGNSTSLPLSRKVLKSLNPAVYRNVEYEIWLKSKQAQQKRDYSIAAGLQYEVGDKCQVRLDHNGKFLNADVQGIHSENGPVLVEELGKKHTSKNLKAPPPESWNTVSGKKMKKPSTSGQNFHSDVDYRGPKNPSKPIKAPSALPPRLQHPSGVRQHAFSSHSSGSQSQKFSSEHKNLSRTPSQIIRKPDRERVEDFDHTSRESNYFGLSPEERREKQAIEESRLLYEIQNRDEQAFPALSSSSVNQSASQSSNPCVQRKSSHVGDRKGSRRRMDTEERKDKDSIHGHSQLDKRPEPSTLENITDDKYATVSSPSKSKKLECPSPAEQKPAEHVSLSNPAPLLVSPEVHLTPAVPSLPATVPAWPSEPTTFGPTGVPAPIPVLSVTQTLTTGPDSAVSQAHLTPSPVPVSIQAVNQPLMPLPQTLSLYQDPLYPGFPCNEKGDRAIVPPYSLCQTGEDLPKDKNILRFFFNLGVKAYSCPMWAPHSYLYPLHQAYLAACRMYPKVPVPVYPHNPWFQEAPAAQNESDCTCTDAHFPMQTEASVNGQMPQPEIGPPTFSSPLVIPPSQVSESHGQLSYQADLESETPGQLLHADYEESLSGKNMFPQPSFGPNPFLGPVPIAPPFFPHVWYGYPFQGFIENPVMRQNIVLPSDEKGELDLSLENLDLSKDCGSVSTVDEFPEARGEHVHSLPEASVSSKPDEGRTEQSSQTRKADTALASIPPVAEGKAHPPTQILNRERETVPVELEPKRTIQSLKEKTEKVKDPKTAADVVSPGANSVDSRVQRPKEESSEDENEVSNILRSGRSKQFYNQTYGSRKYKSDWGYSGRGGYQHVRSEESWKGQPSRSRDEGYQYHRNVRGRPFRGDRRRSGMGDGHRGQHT
# How it was run: as §1
# OTUD5 = target: T5, OTUD5 (UniProt Q96G74)
# T5 sequence (whole entry): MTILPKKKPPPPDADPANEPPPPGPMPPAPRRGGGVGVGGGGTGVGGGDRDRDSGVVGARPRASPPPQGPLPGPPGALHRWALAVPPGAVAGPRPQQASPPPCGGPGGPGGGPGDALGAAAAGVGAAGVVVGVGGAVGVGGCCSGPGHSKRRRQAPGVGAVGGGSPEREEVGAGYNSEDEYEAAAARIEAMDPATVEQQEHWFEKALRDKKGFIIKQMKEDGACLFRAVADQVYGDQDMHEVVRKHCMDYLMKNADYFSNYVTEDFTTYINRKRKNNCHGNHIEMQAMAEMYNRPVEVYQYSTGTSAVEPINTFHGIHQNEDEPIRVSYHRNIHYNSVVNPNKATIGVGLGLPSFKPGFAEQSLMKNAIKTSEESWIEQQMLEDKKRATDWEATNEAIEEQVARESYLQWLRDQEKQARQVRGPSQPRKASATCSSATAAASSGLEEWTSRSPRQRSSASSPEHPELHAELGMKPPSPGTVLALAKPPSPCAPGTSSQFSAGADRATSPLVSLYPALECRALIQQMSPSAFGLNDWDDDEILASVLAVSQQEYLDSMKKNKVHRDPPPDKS
# How it was run: as §1
structure (smiles),measurement,setting,value
CNC(=O)Cn1cc(NC(=O)CCl)cn1,log2 ratio of Biotin-Ahx-Ub-VS probe labelling,ALG13,-0.433
same,log2 ratio of Biotin-Ahx-Ub-VS probe labelling,ATXN3,-0.517
same,log2 ratio of Biotin-Ahx-Ub-VS probe labelling,BAP1,-1.67 (active)
same,log2 ratio of Biotin-Ahx-Ub-VS probe labelling,EIF3F,-0.308
same,log2 ratio of Biotin-Ahx-Ub-VS probe labelling,EIF3H,0.0304
same,log2 ratio of Biotin-Ahx-Ub-VS probe labelling,FAM105A,-0.125
same,log2 ratio of Biotin-Ahx-Ub-VS probe labelling,OTUB1,-0.0242
same,log2 ratio of Biotin-Ahx-Ub-VS probe labelling,OTUD4,-0.305
same,log2 ratio of Biotin-Ahx-Ub-VS probe labelling,OTUD5,-0.468
